PubChem BioAssay AID862 (The Scripps Research Institute Molecular Screening Center, 2007)
Hit rate of the full screen: of about 190,000 compounds, about 1,700 (0.89%) were called active.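 The calls were made as follows: active = inhibition above the mean inhibition across all screened compounds plus 3 SD (cut at about 44% in these data); inactive = the rest.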 This excerpt belongs to a sample that is enriched for actives.

assay: IL-6 driven STAT3 reporter inhibitors, primary screen, U3A cells, luciferase, luminescence, MLSCN library (AID 862); settings: IL-6 STAT3-luciferase reporter, at 5.5 µM, active compounds read high, host cell line lacks STAT1;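 also: 0% = DMSO only wells and 100% = 100 µM nifuroxazide control wells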

Compound	inhibition
O=C(OCC(=O)c1cccs1)c1ccc([N+](=O)[O-])o1	0.6% (inactive)
Fc1ccc2[nH]c3c(N4CCSCC4)ncnc3c2c1	22.8% (inactive)
O=C(O)CSCC(=O)Nc1ccc(C(F)(F)F)cc1	6.5% (inactive)
Brc1ccc(-c2csc(N/N=C/c3ccc4c(c3)OCO4)n2)cc1	5% (inactive)
CCOC(=O)CN/C=C(\C#N)c1ccc(F)cc1	-0.6% (inactive)
c1ccc(-c2cc(N3CCCCC3)c3ccccc3n2)cc1	9.3% (inactive)
Cc1ccc(-c2csc(NC(=O)c3cccs3)n2)cc1	12.6% (inactive)
O=[N+]([O-])c1ccc2oc(-c3cccc(O)c3)nc2c1	1.8% (inactive)
O=C(COC(=O)C1CC2C=CC1C2)Nc1ccccc1 (stereo not given)	1% (inactive)
CCOc1cccc(/C=C/c2ccc3ccccc3n2)c1OC(C)=O	58.6% (active)
S=c1nc(C23CC4CC(CC(C4)C2)C3)nc2sccn12	10% (inactive)
COc1cc(/C=N/NC(=O)c2ccccc2)ccc1OS(=O)(=O)c1ccccc1	1.7% (inactive)
O=C(Nc1ccc2c(c1)OCCO2)c1ccc(Cl)c(S(=O)(=O)N2CCCCC2)c1	25.5% (inactive)
COc1ccc(NC(=O)CSc2nc(C)cs2)cc1	10.5% (inactive)
CCCCCc1ccc(-c2ccc(C(=O)O)cc2)nc1	52.6% (active)
CN1CCN(c2ccc(NC(=O)c3ccc4c(c3)OCCO4)cc2Cl)CC1	-19.1% (inactive)
Cc1cccc(NC(=S)NC23CN4CN(CN(C4)C2)C3)c1	4.5% (inactive)
C/C(=N\NC(=O)CSc1nc2ccccc2c(=O)n1-c1ccccc1C)c1cccs1	-9.1% (inactive)
O=C(Nc1ccn(Cc2ccccc2)n1)c1n[nH]c([N+](=O)[O-])c1Cl	53.5% (active)
Cc1cc(C(=O)Cn2cnc3cc([N+](=O)[O-])ccc3c2=O)c(C)n1CC1CCCO1 (stereo not given)	8.2% (inactive)
CCOC(=O)CNC(=O)/C(=C\c1ccc(F)cc1)NC(=O)c1ccccc1	1.9% (inactive)
COc1cc(SC)ccc1C(=O)Nc1nc(C)cs1	111% (active)

Compound	inhibition
CCOC(=O)C(C)Sc1nc2ccccc2c(=O)n1CC1CCCCC1 (stereo not given)	-5.1% (inactive)
CC(C)(C)C1CCC(OC(=O)CCC(=O)Nc2ccccc2)CC1 (stereo not given)	5.2% (inactive)
Cc1ccc(Cl)cc1NC(=O)C1CCN(S(C)(=O)=O)CC1	-0.1% (inactive)
O=c1oc2ccccc2cc1-c1cn(-c2ccccc2)c(=S)[nH]1	108% (active)
O=C1NC(=Nc2ccc(Cl)cc2)SC1Cc1cccc(Cl)c1Cl (stereo not given)	0.2% (inactive)
COc1ccc(-n2ncc3c(N4CCCc5ccccc54)ncnc32)cc1	30.9% (inactive)
Cc1ccc(CC2CC(=O)N(c3nc(C)cc(C)n3)C2=O)cc1 (stereo not given)	-0.9% (inactive)
N#Cc1nc(Cc2ccccc2)oc1NCCc1ccccc1	-13.4% (inactive)
Fc1cccc2ncnc(OCc3ccccc3)c12	4.2% (inactive)
c1ccc(-c2nc(NCc3ccco3)c3ccccc3n2)cc1	-1% (inactive)
Cc1ccsc1C(=O)OCC(=O)c1cc(C)n(CC2CCCO2)c1C (stereo not given)	95.8% (active)
CCCN(CC(=O)Nc1ccccc1C)C(=O)c1cc(=O)[nH]c2ccccc12	3.5% (inactive)
COc1cc(NC(=O)CN(C)S(=O)(=O)c2ccc3nc(C)sc3c2)cc(OC)c1	0.9% (inactive)
Cc1ccc2cc3cc(C(=O)N4CCCCCC4)oc3nc2c1	48.7% (active)
CCc1cc2c(NC3CCCC3)ncnc2s1	13% (inactive)
CC(C)OCCCNc1ncnc2c1[nH]c1ccc(F)cc12	80.4% (active)
O=c1c2ccccc2c(-c2ccccc2)nn1-c1ccccn1	4.6% (inactive)
COc1ccc(C(=O)NC(=S)Nc2ccc(Cl)cn2)cc1OC	20.4% (inactive)
Cc1ccc(S(=O)(=O)N(C)C)cc1NC(=O)COC(=O)c1c(C)noc1C	6.4% (inactive)
Nc1ccc(-c2nnc(-c3ccc(-c4ccccc4)cc3)o2)cc1	-2.7% (inactive)
Cc1noc(C)c1/C=N/Nc1ccc2ccccc2n1	-21.3% (inactive)
CCCN(CC(=O)Nc1ccc(C(N)=O)cc1)CC(=O)Nc1ccccc1C	3.9% (inactive)

Compound	inhibition
CCC(C)CN1CCC(CO)(Cc2ccccc2Cl)CC1 (stereo not given)	3.5% (inactive)
Cc1ccc(NC(=O)CN(C)CC(=O)Nc2cccc(F)c2)cc1[N+](=O)[O-]	46.8% (active)
CN(c1ccc(OCC(=O)OCC(=O)Nc2cccc([N+](=O)[O-])c2)cc1)S(=O)(=O)c1ccc(F)cc1	5.5% (inactive)
O=C(CSc1nc2[nH]ncc2c(=O)n1-c1ccccc1)N1CCCc2ccccc21	-21.2% (inactive)
CC(C)N(C(=O)CSc1nc(COc2ccccc2)nc2ccccc12)C(C)C	10.8% (inactive)
COc1cccc(C(=O)Nc2ccc(NC(=O)c3ccco3)cn2)c1	12.2% (inactive)
O=C(O)CCc1nc2cc(Cl)ccc2n(Cc2ccccc2)c1=O	2.8% (inactive)
Cc1ccc(S(=O)(=O)NCc2csc(C)n2)c(C)c1	-8.4% (inactive)
COc1ccc(OC)c(N=Cc2c(O)[nH]c3ccccc23)c1	22.7% (inactive)
Oc1ccccc1C=NC1CCCCC1N=Cc1ccccc1O (stereo not given)	5.7% (inactive)
CCOc1ccc(OCc2cccc(C(=O)N(CC)CC)c2)cc1	70.7% (active)
NC1=NC(=O)S/C1=C\c1ccc(O)cc1	3.3% (inactive)
Cc1cc(=O)oc(C)c1C(=O)N1CCCCC1	6.3% (inactive)
CCC(C)NC(=O)c1c(N)n(/N=C/c2cccs2)c2nc3ccccc3nc12 (stereo not given)	81.7% (active)
COc1ccc2oc(C)c(NC(C)=O)c2c1	4.1% (inactive)
COc1ccc(/C(=N\O)c2nccc3cc(OC)c(OC)cc23)cc1OC	-1.8% (inactive)
COCCn1c(C)cc(C2=NNC(=Nc3ccc(F)cc3)SC2)c1C	-33.4% (inactive)
COc1ccc(-c2cn3ccsc3n2)cc1	28.9% (inactive)
CCOC(=O)c1[nH]c2c(c1C)C(=O)CC(c1ccc(N(C)C)cc1)C2 (stereo not given)	-3.7% (inactive)
COc1cc(OC)cc(C(=O)Nc2ccc(S(=O)(=O)Nc3cc(C)on3)cc2)c1	20.2% (inactive)
Cn1c(-c2ccco2)nc2cc3ccccc3cc21	79.1% (active)
